According to PubChem BioAssay:
Active and inactive are the calls of the source.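 Rule for the calls: active = normalized viability below 100% at a tested concentration; inactive = the rest.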

Experiment: ovarian cancer cell viability with rucaparib, profiling panel, oncology-focused library, rucaparib conditional (AID 1508598)
Details: patient-derived ovarian cancer cells, CellTiter-Glo viability, 144 h, active compounds read low
[1] = at 0.000305 µM, OCI-C5x cells, with rucaparib 10 µM, 100% = cells with rucaparib alone
[2] = at 0.000305 µM, OCI-C5x cells, without rucaparib
[3] = at 0.000305 µM, OCI-P5x cells, with rucaparib 20 µM, 100% = cells with rucaparib alone
[4] = at 0.000305 µM, OCI-P5x cells, without rucaparib
[5] = at 0.00122 µM, OCI-C5x cells, with rucaparib 10 µM, 100% = cells with rucaparib alone
[6] = at 0.00122 µM, OCI-C5x cells, without rucaparib
[7] = at 0.00122 µM, OCI-P5x cells, with rucaparib 20 µM, 100% = cells with rucaparib alone
[8] = at 0.00122 µM, OCI-P5x cells, without rucaparib
[9] = at 0.00488 µM, OCI-C5x cells, with rucaparib 10 µM, 100% = cells with rucaparib alone
[10] = at 0.00488 µM, OCI-C5x cells, without rucaparib
[11] = at 0.00488 µM, OCI-P5x cells, with rucaparib 20 µM, 100% = cells with rucaparib alone
[12] = at 0.00488 µM, OCI-P5x cells, without rucaparib
[13] = at 0.0195 µM, OCI-C5x cells, with rucaparib 10 µM, 100% = cells with rucaparib alone
[14] = at 0.0195 µM, OCI-C5x cells, without rucaparib
[15] = at 0.0195 µM, OCI-P5x cells, with rucaparib 20 µM, 100% = cells with rucaparib alone
[16] = at 0.0195 µM, OCI-P5x cells, without rucaparib
[17] = at 0.0781 µM, OCI-C5x cells, with rucaparib 10 µM, 100% = cells with rucaparib alone
[18] = at 0.0781 µM, OCI-C5x cells, without rucaparib
[19] = at 0.0781 µM, OCI-P5x cells, with rucaparib 20 µM, 100% = cells with rucaparib alone
[20] = at 0.0781 µM, OCI-P5x cells, without rucaparib
[21] = at 0.313 µM, OCI-C5x cells, with rucaparib 10 µM, 100% = cells with rucaparib alone
[22] = at 0.313 µM, OCI-C5x cells, without rucaparib
[23] = at 0.313 µM, OCI-P5x cells, with rucaparib 20 µM, 100% = cells with rucaparib alone
[24] = at 0.313 µM, OCI-P5x cells, without rucaparib
[25] = at 1.25 µM, OCI-C5x cells, with rucaparib 10 µM, 100% = cells with rucaparib alone
[26] = at 1.25 µM, OCI-C5x cells, without rucaparib
[27] = at 1.25 µM, OCI-P5x cells, with rucaparib 20 µM, 100% = cells with rucaparib alone
[28] = at 1.25 µM, OCI-P5x cells, without rucaparib
[29] = at 5 µM, OCI-C5x cells, with rucaparib 10 µM, 100% = cells with rucaparib alone
[30] = at 5 µM, OCI-C5x cells, without rucaparib
[31] = at 5 µM, OCI-P5x cells, with rucaparib 20 µM, 100% = cells with rucaparib alone
[32] = at 5 µM, OCI-P5x cells, without rucaparib

Measured: viability

Nc1nc(F)nc2c1ncn2[C@H]1O[C@H](CO)[C@@H](O)[C@@H]1O
inactive: [1] 101% | [2] 120% | [3] 104% | [4] 108% | [5] 106% | [6] 117% | [7] 103% | [8] 107% | [9] 112% | [10] 120% | [11] 102% | [12] 112% | [13] 109% | [14] 116% | [16] 113% | [17] 106% | [18] 111% | [19] 110% | [20] 113% | [22] 112% | [24] 112% | [27] 110% | [28] 107% | [31] 106%
active: [15] 97.4% | [21] 89.3% | [23] 99% | [25] 80.7% | [26] 82.4% | [29] 79.6% | [30] 11.9% | [32] 38.5%

N[C@@H]1CCCN(c2c(/C=C3\SC(=O)NC3=O)cccc2-c2ccccc2)C1
active: [3] 96.6% | [7] 98.1% | [15] 96.9% | [22] 99.1% | [23] 91.3% | [25] 93.8% | [27] 91.3% | [31] 74.6% | [32] 97.5%
inactive: [1] 108% | [2] 122% | [4] 112% | [5] 116% | [6] 121% | [8] 111% | [9] 119% | [10] 119% | [11] 103% | [12] 108% | [13] 105% | [14] 108% | [16] 111% | [17] 108% | [18] 115% | [19] 101% | [20] 109% | [21] 105% | [24] 106% | [26] 103% | [28] 106% | [29] 115% | [30] 119%

COC1=C2C[C@H](C)C[C@@H](OC)[C@H](O)[C@H](C)/C=C(\C)[C@H](OC(N)=O)[C@@H](OC)/C=C/C=C(\C)C(=O)NC(=CC1=O)C2=O
inactive: [3] 108% | [4] 102% | [5] 107% | [6] 106% | [8] 103% | [9] 114% | [10] 109%
active: [1] 97.2% | [2] 99.7% | [7] 93.1% | [11] 14.8% | [12] 14.2% | [13] 29.6% | [14] 12.1% | [15] 5.75% | [16] 4.97% | [17] 16.4% | [18] 9.53% | [19] 5.79% | [20] 4.23% | [21] 11.1% | [22] 7.02% | [23] 5.27% | [24] 4.3% | [25] 9.96% | [26] 7.13% | [27] 5.24% | [28] 3.95% | [29] 6.19% | [30] 5.94% | [31] 4.11% | [32] 3.72%

C=C1/C(=C/C=C2\CCC[C@@]3(C)[C@H]2CC[C@H]3[C@H](C)/C=C/[C@@H](C)C(C)C)C[C@H](O)C[C@@H]1O
active: [1] 99.9% | [2] 95% | [5] 97.2% | [6] 100% | [8] 99.9% | [9] 94% | [17] 97.1% | [21] 96.7% | [22] 96.6% | [27] 98.4%
inactive: [3] 101% | [4] 100% | [7] 105% | [10] 104% | [11] 105% | [12] 102% | [13] 103% | [14] 100% | [15] 102% | [16] 102% | [18] 100% | [19] 105% | [20] 101% | [23] 107% | [24] 104% | [25] 101% | [26] 102% | [28] 103% | [29] 120% | [30] 111% | [31] 111% | [32] 103%

CO[C@H]1C[C@@H]2CC[C@@H](C)[C@@](O)(O2)C(=O)C(=O)N2CCCC[C@H]2C(=O)O[C@H]([C@@H](C)C[C@@H]2CC[C@@H](OCCO)[C@H](OC)C2)CC(=O)[C@H](C)/C=C(\C)[C@H](O)[C@@H](OC)C(=O)[C@H](C)C[C@H](C)/C=C/C=C/C=C/1C
active: [3] 91.8% | [4] 83.4% | [7] 88% | [8] 74.1% | [11] 85% | [12] 72.9% | [15] 79.5% | [16] 72.3% | [19] 86.3% | [20] 73.1% | [23] 88% | [24] 67.8% | [27] 73.4% | [28] 60.4% | [31] 69.5% | [32] 59.4%
inactive: [1] 103% | [2] 135% | [5] 106% | [6] 120% | [9] 120% | [10] 115% | [13] 115% | [14] 112% | [17] 111% | [18] 119% | [21] 110% | [22] 111% | [25] 115% | [26] 103% | [29] 123% | [30] 120%

C[C@H]1C[C@H]2[C@@H]3CCC4=CC(=O)C=C[C@]4(C)[C@@H]3C(=O)C[C@]2(C)[C@]1(O)C(=O)CO
active: [3] 96.8% | [11] 96.6%
inactive: [1] 114% | [2] 123% | [4] 119% | [5] 118% | [6] 124% | [7] 105% | [8] 116% | [9] 110% | [10] 119% | [12] 119% | [13] 113% | [14] 122% | [15] 103% | [16] 122% | [17] 109% | [18] 122% | [19] 102% | [20] 125% | [21] 111% | [22] 125% | [23] 100% | [24] 126% | [25] 125% | [26] 129% | [27] 108% | [28] 130% | [29] 119% | [30] 148% | [31] 112% | [32] 125%

Cc1cc2c(C(=O)NC[C@H](C)c3ccccc3)c(O)c(O)cc2c(O)c1-c1c(C)cc2c(C(=O)NC[C@H](C)c3ccccc3)c(O)c(O)cc2c1O
active: [3] 99.3% | [4] 89.3% | [7] 98.5% | [8] 89.2% | [11] 97.9% | [12] 91.4% | [16] 91.3% | [20] 95.4% | [23] 96.3% | [24] 93.3% | [27] 99.6% | [28] 91.3% | [29] 15.2% | [30] 17.1% | [31] 2.71% | [32] 9.17%
inactive: [1] 120% | [2] 108% | [5] 132% | [6] 116% | [9] 128% | [10] 110% | [13] 124% | [14] 116% | [15] 102% | [17] 122% | [18] 110% | [19] 105% | [21] 119% | [22] 106% | [25] 123% | [26] 106%

CC1(C)O[C@@H]2C[C@H]3[C@@H]4CCC5=CC(=O)C=C[C@]5(C)[C@]4(F)[C@H](O)C[C@]3(C)[C@@]2(C(=O)CO)O1
active: [3] 97.2% | [11] 96.8% | [15] 92.8% | [19] 92.1% | [23] 90.6% | [27] 84% | [28] 97.8% | [30] 99.9% | [31] 78.5% | [32] 90.4%
inactive: [1] 108% | [2] 124% | [4] 122% | [5] 116% | [6] 123% | [7] 101% | [8] 116% | [9] 106% | [10] 117% | [12] 110% | [13] 105% | [14] 122% | [16] 107% | [17] 108% | [18] 120% | [20] 110% | [21] 105% | [22] 114% | [24] 106% | [25] 109% | [26] 108% | [29] 109%

COc1cc(=C2C=c3ccccc3=N2)[nH]/c1=C\c1[nH]c(C)cc1C
active: [3] 81.8% | [4] 30.2% | [7] 69.4% | [8] 19.5% | [12] 97.2% | [15] 98.9% | [16] 97.5% | [18] 79.1% | [19] 29.2% | [20] 77.3% | [22] 93.7% | [23] 13.2% | [24] 18.4% | [25] 89.4% | [26] 91.7% | [27] 10.1% | [28] 22% | [29] 37.7% | [30] 21.3%
inactive: [1] 118% | [2] 122% | [5] 127% | [6] 124% | [9] 132% | [10] 114% | [11] 105% | [13] 115% | [14] 115% | [17] 110% | [21] 131%
